Reference: the supplement of paper PMC5940239

Key:
[1] = system: Madurella mycetomatis MM55; assay: IC90; higher = less potent; conditions: 7 days
[2] = system: Madurella mycetomatis MM55; assay: percent growth relative to solvent control; higher = less inhibition, active = 20 or less; conditions: 100 µM; 7 days
[3] = system: Madurella mycetomatis MM55; conditions: 7 days

Q: How did the IC90 [1] turn out when `O=C(NCCc1ccccc1)c1cc(-c2cccnc2)cnc1NCC1CC1` was run?
A: 92.4 µM

Q: And the percent growth [2]?
A: 1.69% (active)

Q: Which IC50 [3] does the source give for `Nc1nccc2ccc(-c3ccc4nccn4c3)cc12` here?
A: 53.9 µM

Q: And the IC90 [1]?
A: 89.2 µM

Q: And the percent growth [2]?
A: -2.88% (active)

Q: `CC1=NN(c2nc3ccccc3s2)C(=O)C1Cc1cccc2ccccc12` (stereo unspecified) was tested. Which IC50 [3] did it give?
A: 62.1 µM

Q: And the IC90 [1]?
A: 93 µM

Q: And the percent growth [2]?
A: 1.31% (active)

Q: How did the IC50 [3] turn out when `CC(C)(C)C1CCC(CC2=C(O)C(=O)c3ccccc3C2=O)CC1` (stereo unspecified) was run?
A: 66.8 µM

Q: What about the IC90 [1] of the same molecule?
A: 92.7 µM

Q: And the percent growth [2]?
A: -0.835% (active)

Q: For `CC(=O)Nc1ccc(-c2noc(CC3CCCN(Cc4cccc(F)c4C)C3)n2)cc1` (stereo unspecified), which IC50 [3] is on record?
A: 66.2 µM

Q: And the IC90 [1]?
A: 94.5 µM

Q: What about the percent growth [2] of the same molecule?
A: 1.89% (active)

Q: Which results are given for `N#CCN(CCCCN1CCN(c2ccc(F)cc2)CC1)C(=O)OCc1ccccc1`?
A: IC50 [3]: 64.3 µM; IC90 [1]: 93.7 µM; percent growth [2]: 1.57% (active)

Q: What does the source list for `Cc1cc(C)c2cc(C(=O)NC3CCCCCCC3)[nH]c2c1`?
A: IC50 [3]: 64.9 µM; IC90 [1]: 94.3 µM; percent growth [2]: 2.52% (active)

Q: Which results are given for `CCN(CC)CCCCCCNc1cc(OC)cc2c(C)ccnc12`?
A: IC50 [3]: 9.8 µM; IC90 [1]: 17.8 µM; percent growth [2]: -1.36% (active)

Q: What does the source list for `CN1CCCC1CCO[C@](C)(c1ccccc1)c1ccc(Cl)cc1` (stereo partly specified)?
A: IC50 [3]: 9.85 µM; IC90 [1]: 18.3 µM; percent growth [2]: -0.386% (active)

Q: Which IC50 [3] does the source give for `N=C(N)Nc1ccc(-c2ccc(-c3ccc(NC(=N)N)cc3Cl)o2)c(Cl)c1` here?
A: 11.4 µM

Q: And the IC90 [1]?
A: 17.8 µM

Q: And the percent growth [2]?
A: -6.7% (active)

Q: Which results are given for `Cc1ccc(NC(=O)CC2COc3ccccc3O2)cc1Cl` (stereo unspecified)?
A: IC50 [3]: 51.9 µM; IC90 [1]: 91.3 µM; percent growth [2]: 1.24% (active)

Q: How did the IC50 [3] turn out when `COc1cc(C2=NCCN2)cc2cc(-c3ccc(C4=NCCN4)cc3)oc12` was run?
A: 48.3 µM

Q: And the IC90 [1]?
A: 88.8 µM

Q: And the percent growth [2]?
A: -1.77% (active)

Q: Which results are given for `c1ccc(Oc2ccc(-c3cc(CN4CCOCC4)[nH]n3)cc2)cc1`?
A: IC50 [3]: 65.4 µM; IC90 [1]: 95.6 µM; percent growth [2]: 3.77% (active)

Q: With `Cc1cc(OCC(=O)NCc2ccccc2)c2cc(Br)ccc2n1` as the molecule, how does the IC50 [3] read?
A: 67.9 µM

Q: And the IC90 [1]?
A: 100 µM

Q: What about the percent growth [2] of the same molecule?
A: 15.1% (active)

Q: For `CN1CCN(c2cc(-c3ccc(F)cc3)nc(-c3ccncc3)n2)CC1`, which IC50 [3] is on record?
A: 37.1 µM

Q: And the IC90 [1]?
A: 91.2 µM

Q: What about the percent growth [2] of the same molecule?
A: 2.98% (active)

Q: For `Cc1cc(NCCc2ccccc2)nc(NC(=N)Nc2ccc(Cl)cc2)n1`, which IC50 [3] is on record?
A: 10.4 µM

Q: What about the IC90 [1] of the same molecule?
A: 18.8 µM

Q: And the percent growth [2]?
A: -1.87% (active)

Q: How did the IC50 [3] turn out when `CCC(Sc1nc2ccccc2o1)C(=O)Nc1nccs1` (stereo unspecified) was run?
A: 37.1 µM

Q: And the IC90 [1]?
A: 56.5 µM

Q: What about the percent growth [2] of the same molecule?
A: 0.757% (active)

Q: Which results are given for `Brc1cncc(-c2cc(NCCCn3ccnc3)nc(-c3ccccc3)n2)c1`?
A: IC50 [3]: 55 µM; IC90 [1]: 90.8 µM; percent growth [2]: -0.251% (active)

Q: Which IC50 [3] does the source give for `N=C(N)c1ccc(-c2cc(-c3ccccc3)on2)cc1` here?
A: 52.1 µM

Q: And the IC90 [1]?
A: 90.2 µM

Q: What about the percent growth [2] of the same molecule?
A: -0.237% (active)

Q: `O=C(Nc1cccc(-c2ccc(NCCCN3CCCC3)nc2)c1)c1ccccc1` was tested. Which IC50 [3] did it give?
A: 53.1 µM

Q: And the IC90 [1]?
A: 90.9 µM

Q: And the percent growth [2]?
A: -1.11% (active)

Q: Which IC50 [3] does the source give for `CCCCCCCCCCCCCCCCOP(=O)([O-])OCC[N+](C)(C)C` here?
A: 59.3 µM

Q: What about the IC90 [1] of the same molecule?
A: 90.8 µM

Q: And the percent growth [2]?
A: -0.857% (active)

Q: `Cc1cnc(N2CCN[C@@H](Cc3ccccc3)C2)nc1Oc1ccc(-n2ccnc2)cc1` was tested. Which IC50 [3] did it give?
A: 10.7 µM

Q: And the IC90 [1]?
A: 20.8 µM

Q: What about the percent growth [2] of the same molecule?
A: 3.67% (active)

Q: Which results are given for `COc1ccc(-c2cc(NC(=O)c3ccc(F)cc3Cl)ccc2OC)cc1`?
A: IC50 [3]: 31.4 µM; IC90 [1]: 53 µM; percent growth [2]: 19.5% (active)

Q: Which results are given for `Cc1ncc(-c2ccnc(Nc3ccc(S(C)(=O)=O)cc3)n2)n1C(C)C`?
A: IC50 [3]: 65.9 µM; IC90 [1]: 96.9 µM; percent growth [2]: 6.23% (active)

Q: What does the source list for `COc1ccc(OC(C)C(=O)Nc2ccc(Cl)cc2C)cc1` (stereo unspecified)?
A: IC50 [3]: 26.9 µM; IC90 [1]: 54.5 µM; percent growth [2]: 0.806% (active)

Q: `c1ccc2c(c1)CN(CC1CC1)CC1(CCN(Cc3c[nH]c4cnccc34)CC1)O2` was tested. Which IC50 [3] did it give?
A: 62.9 µM

Q: What about the IC90 [1] of the same molecule?
A: 96 µM

Q: What about the percent growth [2] of the same molecule?
A: 5.33% (active)

Q: What does the source list for `Cc1ccc2nc(Cl)c(CNCc3cccs3)cc2c1`?
A: IC50 [3]: 37.5 µM; IC90 [1]: 54.5 µM; percent growth [2]: -0.463% (active)

Q: With `COc1ccc(-c2cnc3ccc(N4CCCC4)nn23)cc1OC` as the molecule, how does the IC50 [3] read?
A: 64 µM

Q: And the IC90 [1]?
A: 92.7 µM

Q: What about the percent growth [2] of the same molecule?
A: 0.205% (active)

Q: `COc1ccc(C2=NN(C3CCCCCC3)C(=O)C2(C)C)cc1OCCCCOc1ccc(-c2nn[nH]n2)cc1` was tested. Which IC50 [3] did it give?
A: 50.9 µM

Q: What about the IC90 [1] of the same molecule?
A: 90.9 µM

Q: What about the percent growth [2] of the same molecule?
A: 0.849% (active)

Q: For `c1ccc(-c2cc(N3CCCCC3)c3ccccc3n2)nc1`, which IC50 [3] is on record?
A: 60 µM

Q: And the IC90 [1]?
A: 92.4 µM

Q: And the percent growth [2]?
A: 0.766% (active)

Q: Which results are given for `CC[P](CC)(CC)=[Au][S][C@H]1O[C@@H](COC(C)=O)[C@H](OC(C)=O)[C@@H](OC(C)=O)[C@@H]1OC(C)=O`?
A: IC50 [3]: 17.1 µM; IC90 [1]: 45.8 µM; percent growth [2]: 3.51% (active)

Q: For `COc1cccc(-c2nc3c(N4CCCC4)cccc3n2CC2CCCN2)n1` (stereo unspecified), which IC50 [3] is on record?
A: 37.4 µM

Q: What about the IC90 [1] of the same molecule?
A: 84 µM

Q: And the percent growth [2]?
A: -0.727% (active)

Q: Which results are given for `O=C(Nc1nc(-c2ccccn2)cs1)c1cncn1-c1ccccc1`?
A: IC50 [3]: 10.8 µM; IC90 [1]: 40.8 µM; percent growth [2]: 1.78% (active)

Q: How did the IC50 [3] turn out when `O=C(Nc1ccccc1)c1ccc(-c2cc3ccncc3cc2OC2CCNCC2)s1` was run?
A: 54.3 µM

Q: What about the IC90 [1] of the same molecule?
A: 87.4 µM

Q: What about the percent growth [2] of the same molecule?
A: -5% (active)
